Structures can show the parent of a compound that is named as a salt.
Each compound was assayed on Saccharomyces cerevisiae BY4741 SeMeCo community (assay: z-score of subpopulation abundance vs DMSO median, subpopulation auxotrophic for HLU; higher = larger share of this subpopulation than in DMSO controls). Details: 10 µM; 24 h; SM minimal medium; subpopulation (auxotrophy): HLU.
Experimental: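 Fluorescent four-plasmid SeMeCo (self-establishing metabolically cooperating S. cerevisiae BY4741 community; plasmids pH-mRuby2, pL-mWasabi, pU-eCFP, pM-TagRFP657) was grown 24 h in minimal SM medium with each Selleck FDA-approved drug at 10 µM in 384-well plates. Cells were fixed and imaged by high-content confocal microscopy. For each auxotrophic subpopulation (and the prototroph), a z-score gives the deviation from the DMSO vehicle-control population median.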
`COc1cccc2c1C(=O)c1c(O)c3c(c(O)c1C2=O)CC(O)(C(=O)CO)CC3OC1CC(N)C(O)C(C)O1` (stereo not given) [Doxorubicin (Adriamycin) HCl] was tested, and the “z-score of subpopulation abundance” value was 12.3. `CCC(C)(Oc1ccc(C2(c3ccc(OC(C)(CC)C(=O)O)cc3)CCCCC2)cc1)C(=O)O` (stereo not given) [Clinofibrate] was tested, and the “z-score of subpopulation abundance” value was 0.73. With `CC(=O)OCC(CCn1cnc2cnc(N)nc21)COC(C)=O` [Famciclovir] the “z-score of subpopulation abundance” value was -0.67. `CCN(CC)CCNC(=O)c1cc(Cl)c(N)cc1OC` [Metoclopramide HCl] was tested, and the “z-score of subpopulation abundance” value was -0.43. `Cc1cccc(C)c1OCC(C)N` (stereo not given) [Mexiletine HCl] was tested, and the “z-score of subpopulation abundance” value was -0.19. With `Oc1c(Cl)cc(Cl)cc1Sc1cc(Cl)cc(Cl)c1O` [Bithionol] the “z-score of subpopulation abundance” value was 2.39. In the case of `CCN1CCCC1CNC(=O)c1cc(S(N)(=O)=O)ccc1OC` (stereo not given) [Sulpiride], the “z-score of subpopulation abundance” value is reported as -1.3. In the case of `Cc1noc(NS(=O)(=O)c2ccc(N)cc2)c1C` [Sulfisoxazole], the “z-score of subpopulation abundance” value is reported as 0.89. With `Nc1nc(O)c2ncn(CCC(CO)CO)c2n1` [Penciclovir] the “z-score of subpopulation abundance” value was -0.33. For `C#C[C@]1(O)CC[C@H]2[C@@H]3CCC4=CCCC[C@@H]4[C@H]3CC[C@@]21C` [Lynestrenol], the “z-score of subpopulation abundance” value was -0.88. `Cc1cc(C)nc(NS(=O)(=O)c2ccc(N)cc2)n1` [Sulfamethazine Sodium Salt] was tested, and the “z-score of subpopulation abundance” value was -0.28. For `Cc1ccccc1OCC(O)CO` (stereo not given) [Mephenesin], the “z-score of subpopulation abundance” value was -0.38. With `CCCCCNC(=N)N/N=C/c1c[nH]c2ccc(OC)cc12` [Tegaserod Maleate] the “z-score of subpopulation abundance” value was 1.26. With `Cc1c(C)c2c(c(C)c1O)CCC(C)(CCCC(C)CCCC(C)CCCC(C)C)O2` (stereo not given) [Vitamin E] the “z-score of subpopulation abundance” value was -1.19. For `NC[C@H]1O[C@H](O[C@H]2[C@H](O[C@@H]3O[C@H](CO)[C@@H](O)[C@H]3O)[C@@H](O)[C@H](N)C[C@@H]2N)[C@H](N)[C@@H](O)[C@@H]1O` [Ribostamycin Sulfate], the “z-score of subpopulation abundance” value was -0.07. In the case of `NC12CC3CC(CC(C3)C1)C2` [Amantadine], the “z-score of subpopulation abundance” value is reported as 0.22. For `CO/N=C(\C(=O)N[C@@H]1C(=O)N2C(C(=O)OC(C)OC(C)=O)=C(COC(N)=O)CS[C@H]12)c1ccco1` (stereo not given in full) [Cefuroxime axetil], the “z-score of subpopulation abundance” value was -0.22. `CO[C@H]1C[C@@H]2CC[C@@H](C)[C@@](O)(O2)C(=O)C(=O)N2CCCC[C@H]2C(=O)O[C@H]([C@H](C)C[C@@H]2CC[C@H](n3cnnn3)[C@H](OC)C2)CC(=O)[C@H](C)/C=C(\C)[C@@H](O)[C@@H](OC)C(=O)[C@H](C)C[C@H](C)/C=C/C=C/C=C/1C` [Zotarolimus(ABT-578)] was tested, and the “z-score of subpopulation abundance” value was 18.8. For `O=c1ccc2cc(O)c(O)cc2o1` [Esculetin], the “z-score of subpopulation abundance” value was -3.44. In the case of `O=C1CN(/N=C/c2ccc(-c3ccc([N+](=O)[O-])cc3)o2)C(=O)N1` [Dantrolene sodium], the “z-score of subpopulation abundance” value is reported as -0.91. In the case of `OCc1ccc(Cl)cc1Cl` [2,4-dichlorobenzyl alcohol], the “z-score of subpopulation abundance” value is reported as 0.04. With `CCCc1cc(C(N)=S)ccn1` [Protionamide] the “z-score of subpopulation abundance” value was -0.42. With `C[N+]1(C)[C@@H]2C[C@@H](OC(=O)C(O)(c3cccs3)c3cccs3)C[C@H]1[C@@H]1O[C@@H]12` [Tiotropium Bromide hydrate] the “z-score of subpopulation abundance” value was -0.81. With `C#C[C@]1(O)CC[C@H]2[C@@H]3CCC4=CCCC[C@@H]4[C@H]3C(=C)C[C@@]21CC` [Desogestrel] the “z-score of subpopulation abundance” value was 0.73. `N[C@H]1CONC1=O` [L-Cycloserine] was tested, and the “z-score of subpopulation abundance” value was 4.59. With `NC(=O)N1c2ccccc2C=Cc2ccccc21` [Carbamazepine] the “z-score of subpopulation abundance” value was 0.32. For `CCOc1ccc2nc3cc(N)ccc3c(N)c2c1` [Ethacridine lactate monohydrate], the “z-score of subpopulation abundance” value was -4.38. With `Nc1ccc(/N=N/c2ccccc2)c(N)n1` [Phenazopyridine HCl] the “z-score of subpopulation abundance” value was -1.56. With `CC1(C)S[C@@H]2[C@H](NC(=O)COc3ccccc3)C(=O)N2[C@H]1C(=O)O` [Penicillin V potassium salt] the “z-score of subpopulation abundance” value was -0.94. `CCCCc1oc2ccccc2c1C(=O)c1cc(I)c(OCCN(CC)CC)c(I)c1` [Amiodarone HCl] was tested, and the “z-score of subpopulation abundance” value was 4.05. With `O=C1CCc2ccc(OCCCCN3CCN(c4cccc(Cl)c4Cl)CC3)cc2N1` [Aripiprazole] the “z-score of subpopulation abundance” value was 1.16. With `CCCN1CCCC[C@H]1C(=O)Nc1c(C)cccc1C` [Ropivacaine HCl] the “z-score of subpopulation abundance” value was -0.22. With `O=C(O)C[C@H](O)C[C@H](O)/C=C/c1c(C2CC2)nc2ccccc2c1-c1ccc(F)cc1` [Pitavastatin Calcium] the “z-score of subpopulation abundance” value was 1.38. In the case of `CCN(CC)CCNC(=O)c1cc(Cl)c(N)cc1OC` [Metoclopramide], the “z-score of subpopulation abundance” value is reported as 1.27. For `C[C@@H](O)[C@H]1C(=O)N2C(C(=O)O)=C(S[C@@H]3CN[C@H](CNS(N)(=O)=O)C3)[C@H](C)[C@H]12` [Doripenem Hydrate], the “z-score of subpopulation abundance” value was -0.09. In the case of `CCCCCCCN(CC)CCCC(O)c1ccc(NS(C)(=O)=O)cc1` (stereo not given) [Ibutilide Fumarate], the “z-score of subpopulation abundance” value is reported as -0.63. `CCCCCOc1ccc(-c2ccc(-c3ccc(C(=O)N[C@H]4C[C@@H](O)[C@@H](O)NC(=O)[C@@H]5[C@@H](O)[C@@H](C)CN5C(=O)[C@H]([C@@H](C)O)NC(=O)[C@H]([C@H](O)[C@@H](O)c5ccc(O)cc5)NC(=O)[C@@H]5C[C@@H](O)CN5C(=O)[C@H]([C@@H](C)O)NC4=O)cc3)cc2)cc1` was tested, and the “z-score of subpopulation abundance” value was 21.5. `CN(C)CCN1C(=O)c2cccc3cc(N)cc(c23)C1=O` [Amonafide] was tested, and the “z-score of subpopulation abundance” value was 0.2. With `N#CC(c1ccc(Cl)cc1)c1c(Cl)cc(-n2ncc(=O)[nH]c2=O)cc1Cl` (stereo not given) [Diclazuril] the “z-score of subpopulation abundance” value was -0.02. In the case of `C=CC1=C(C(=O)O)N2C(=O)[C@@H](NC(=O)/C(=N\OCC(=O)O)c3csc(N)n3)[C@H]2SC1` [Cefixime], the “z-score of subpopulation abundance” value is reported as -0.72.

— the supplement of paper PMC8975748
